The structures appear in SMILES notation. Among all 2,500 compounds or so, about 1,100 (44%) were called active. The set was probably picked from earlier hits. Some of the results follow. Values without a mark were called inactive.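 How the source made its calls: active means inhibition above 50% at 4 µM in the single-point screen; inactive means inhibition of 50% or less.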

This assay is described as follows: blockers of TNF-a NF-kB luciferase induction – cell-based, HEK293T NF-kB-Luc, luminescence, selectivity assay for NOD1/NOD2 signaling inhibitor project, primary screen (AID 1852). The following applies: TNF-a induced, 14 h, at 4 µM, hits give high values.
One may read the inhibition as the relative decrease from the control value, in per cent. Regarding `Cc1ccc(NC(=O)CSc2ncnc3ccccc23)cc1S(=O)(=O)N1CCCCC1`, the inhibition is 57.7% (active). As for `COC(=O)c1ccccc1OCCCOc1ccc(C)cc1OC`, the figure is -116%; as for `O=C(Nc1ccc(F)cc1)c1ccc(CN2CCc3ccccc3C2)cc1`, 87.4% (active); as for `O=c1cc(CSc2ccc(Cl)cc2)nc(-c2ccccn2)[nH]1`, 102% (active). On to `O=C(NC1CCCCC1)C(c1cccnc1)N(C(=O)CCl)c1cccc(Cl)c1` (stereo unspecified), for which the inhibition is 75.7% (active). Regarding `Cc1cc(S(=O)(=O)NCc2ccncc2)c(C)cc1Br`, the inhibition was 22.7%.

`COc1ccc(-c2nc(NC(C)=O)sc2-c2ccccc2)cc1`: the inhibition was 58.1% (active). Consider `Cc1cc(C(=O)CCl)c(C)n1CCc1ccccc1`, for which the inhibition is 47.1%. As for `COc1ccc(-n2ncc3c(N(C)C4CCCCC4)ncnc32)cc1`, the figure is 23.2%. Take `COc1ccc(C(=O)c2c(C(F)(F)F)oc3c2C(=O)c2ccccc2C3=O)cc1OC`: the inhibition is 102% (active). As for `CC(=O)Nc1ccc(SCC(=O)c2cc(C)n(Cc3cccs3)c2C)cc1`, the inhibition is -119%. Consider `CC(Nc1ncnc2sccc12)c1ccccc1` (stereo unspecified), for which the inhibition is 35.1%.

`COc1ccc(CCNc2oc(COc3ccccc3Cl)nc2C#N)cc1OC`: the inhibition is 11.6%. As for `Cc1ccc(-c2csc(NC3OC(=O)c4ccccc43)n2)cc1` (stereo unspecified), the inhibition is 74.1% (active). `COc1cc(C(=O)Nc2sc3c(c2C(=O)O)CCC(C)C3)cc(OC)c1OC` (stereo unspecified): the inhibition is 40%.

Take `COc1ccc(NC(=O)/C(Cl)=C(/Cl)S(=O)(=O)Cc2ccc(C)cc2)cn1`: the inhibition is 108% (active).

Turning to `CN(C)CC(CCC(CN(C)C)C(=O)c1ccccc1)C(=O)c1ccccc1` (stereo unspecified), the inhibition was 102% (active). For `O=c1oc2ccccc2c(Nc2cc3ccccc3cc2O)c1[N+](=O)[O-]`, the inhibition is -0.3%. In the case of `O=S1(=O)C=C(Sc2nnc(-c3ccccc3)o2)c2ccccc21`, the inhibition is 70.6% (active). `O=C(Nc1ccc([N+](=O)[O-])cc1)Nc1nc(-c2ccc(Cl)s2)cs1`: the inhibition is 42.8%. Consider `COc1ccccc1CNC(=O)C1CCN(C(=O)[C@@H]2Cc3ccccc3CN2)CC1`, for which the inhibition is 14.5%.

On to `COc1cc(CNc2ccc3[nH]c(=O)[nH]c3c2)cc(Br)c1OCc1ccc(F)cc1`, for which the inhibition is 47.6%. With `Oc1nc(Nc2cccc(Cl)c2)sc1/C=C1\C=Nc2ccccc21`, the inhibition was -12.4%. As for `COc1ccc(-n2nnnc2S(=O)(=O)CC(=O)N2CCCCC2)cc1`, the inhibition was 102% (active). As for `Cc1ccc(NC2=C(Cl)C(=O)c3ccccc3C2=O)cc1`, the figure is -26.5%; as for `O=C(NNC(=O)c1cc(-c2ccccc2)nn1-c1ccccc1)c1ccccc1`, 11.9%; as for `O=C(Nc1nc2cc3c(cc2s1)OCCO3)c1ccco1`, -31%. As for `O=C1/C(=C\c2cc(Cl)c(O)c(Cl)c2)SC(=S)N1Cc1ccccc1`, the figure is 82.7% (active); as for `COc1cc(/C=C2/C(=O)NN(c3ccc(Cl)cc3)C2=O)cc(Br)c1O`, -1.7%. Regarding `O=C1CCSc2ccc(Cl)cc2N1Cc1cccc(Cl)c1`, the inhibition was 17.4%. For the molecule `CCn1c(NC(=O)/C=C/c2ccc(F)cc2)nc2ccccc21`, the inhibition was 0%.

In the case of `COc1ccc(C(=O)NC2CCCc3c2cnn3-c2ccccc2F)cc1OC` (stereo unspecified), the inhibition is 33.4%.

`O=C(Nc1cccc(C(=O)O)c1)Nc1ccccc1Cl`: the inhibition was -17.8%.

With `Cc1cc(C)n(Cc2ccc(NC(=O)c3ccc(COc4ccccc4Br)cc3)cc2)n1`, the inhibition is 46.2%. For `C/C(=N\NC(=O)c1ccc(-c2ccccc2)cc1)C1C(=O)c2ccccc2C1=O`, the inhibition was 93.6% (active). Consider `Oc1c(I)cc(Cl)c2cccnc12`, for which the inhibition is 104% (active).

For the molecule `C/C(=N\NC(=O)COc1ccccc1-c1ccccc1)c1ccccn1`, the inhibition is 106% (active).

Consider `Cc1nc2ccc(NS(=O)(=O)c3c(C)c(C)cc(C)c3C)cc2s1`, for which the inhibition was 61.8% (active). Take `COc1ccc(CNc2ncnc3ccccc23)cc1`: the inhibition is 65.6% (active).

Turning to `COCCC1CCCCN1C(=O)c1cc(COc2ccc(-n3cncn3)cc2)on1` (stereo unspecified), the inhibition is 15.4%. For `Cc1ccc(C(=O)NC(=S)N(C)C2CCCCC2)cc1Br`, the inhibition was 106% (active).

On to `Cc1cc(C(=O)Nc2c(C)nn(Cc3c(Cl)cccc3Cl)c2C)no1`, for which the inhibition was -34.2%. As for `COc1ccc(N2CCN(C(=O)c3ccc(CNS(=O)(=O)c4ccc(C)cc4)cc3)CC2)cc1`, the inhibition was 35.1%. Take `CN(CC1CCCO1)S(=O)(=O)c1ccc(C(=O)Nc2nc3cc4c(cc3s2)OCO4)cc1` (stereo unspecified): the inhibition is 69.7% (active).

Regarding `CCOc1ccccc1NC(=O)Nc1ccc(Cl)cc1`, the inhibition was -53%. On to `CCC(C)NC(=O)Cn1cnc2sc(C)c(S(=O)(=O)N3CCN(c4ccccc4OC)CC3)c2c1=O` (stereo unspecified), for which the inhibition was 9.7%.

With `Cc1cc(/C=N/Nc2nc(N)ncc2[N+](=O)[O-])c(C)n1-c1ccccc1F`, the inhibition is 26.6%. As to `c1ccc(CNc2ncnc3ccccc23)cc1`, the inhibition was 65.6% (active). In the case of `Cn1cccc1Cc1nnc(SCC(=O)Nc2cccc(Cl)c2)n1-c1ccc(F)cc1`, the inhibition was 11.5%. With `CCN(CC)S(=O)(=O)c1cccc(NC(=O)c2ccc(Br)cc2)c1`, the inhibition was 27.5%.

Take `COCCN1CCN(C(=O)c2ccc3nc(Cc4ccc(OC)c(OC)c4)oc3c2)CC1`: the inhibition is 8.5%. As for `COc1ccc(NC(=O)/C(Cl)=C(/Cl)S(=O)Cc2ccc(Cl)cc2)cn1` (stereo unspecified), the figure is 89% (active); as for `CCOc1ccc(/C=C/C(O)=C2/C(=O)N(C)C3(C)CC2c2ccccc2O3)cc1OC` (stereo unspecified), 51.8% (active); as for `Cc1ccc(C)c(N2CCN(C(=S)Nc3ccc4nc(N5CCOCC5)cc(C)c4c3)CC2)c1`, 45.9%. For the molecule `CCOC(=O)c1sc(NC(=O)CSc2n[nH]c(-c3ccccc3)n2)c(C#N)c1C`, the inhibition is 38.1%. In the case of `Cc1cc(C(=O)NC2CCCc3c2cnn3-c2ccc(C)c(C)c2)n(C)n1` (stereo unspecified), the inhibition was 74.6% (active). For `COc1cc2ncnc(NCCc3ccccc3)c2cc1OC`, the inhibition is 4.6%. Turning to `Cn1c(=O)[nH]c(=O)c2c1nc(N1CCC(Cc3ccccc3)CC1)n2Cc1ccccc1`, the inhibition is 41.2%. As for `O=C(Cc1ccc(Cl)cc1)c1c[nH]c(C(=O)NCc2cccnc2)c1`, the figure is 90.1% (active); as for `COc1ccc2c(C(=O)CCl)c[nH]c2c1`, 66.7% (active). Turning to `O=C1NC(=S)S/C1=C\c1cc2ccccc2nc1N1CCCCC1`, the inhibition was 42%.

The record behind these values is PubChem BioAssay AID1852 (Sanford-Burnham Center for Chemical Genomics, 2009).
